We go through eight molecules from PubChem BioAssay (NCI).

Holding throughout (test): NCI-60 one-dose screen, 48 h (100 = growth as untreated, 0 = no growth, -100 = all killed)
One assay deals with SK-MEL-2 melanoma. The settings on record: 10 µM unless noted.
A further assay deals with EKVX NSCLC. The note with it: 10 µM unless noted.
Another assay relates to SN12C renal. The settings on record: 10 µM unless noted.
In another assay the test system is UO-31 renal. The note with it: 10 µM unless noted.
For another assay, the system named is TK-10 renal. The settings on record: 10 µM unless noted.
For a further assay, the system named is ACHN renal. The settings on record: 10 µM unless noted.
For a further assay, the system named is CAKI-1 renal. The settings on record: 10 µM unless noted.
A further assay relates to A498 renal. The note with it: 10 µM unless noted.
The next assay relates to CCRF-CEM leukemia. The note with it: 10 µM unless noted.
The next assay deals with MOLT-4 leukemia. The settings on record: 10 µM unless noted.
The test system of the next assay is SR leukemia. The settings on record: 10 µM unless noted.
The next assay concerns RPMI-8226 leukemia. The note with it: 10 µM unless noted.
In another assay the test system is OVCAR-8 ovarian. The note with it: 10 µM unless noted.
For a further assay, the system named is OVCAR-5 ovarian. The settings on record: 10 µM unless noted.
A further assay concerns OVCAR-4 ovarian. The note with it: 10 µM unless noted.
The subject of another assay is SK-OV-3 ovarian. The settings on record: 10 µM unless noted.
For a further assay, the system named is IGROV1 ovarian. The settings on record: 10 µM unless noted.
The subject of a further assay is OVCAR-3 ovarian. The settings on record: 10 µM unless noted.
In the next assay the test system is HS 578T breast. The note with it: 10 µM.
The next assay concerns NCI/ADR-RES ovarian. The settings on record: 10 µM unless noted.

Each structure is given as a SMILES string. Compounds without any hit were thinned out: in the full panel of roughly 83,000, 20% have a hit.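 Plates (96-well) were seeded with cells, treated with compound at one concentration, and incubated for 48 hours before percent growth was determined.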 Unmarked numbers belong to inactive results. Active and inactive are the calls of the source. How the source made its calls: active means growth percent below 10; inactive means the rest.

As to `COc1cc(C2=NOC(c3cc(OC)c(OC)c(OC)c3)C2)ccc1OCCCCOc1cc2c(cc1OC)C(=O)N1CCC[C@H]1C=N2` (some centres undefined), the growth in the assay with SK-MEL-2 melanoma was 1.46% (active); in the assay with EKVX NSCLC, -39.6% (active); in the assay on SN12C renal it was 6.18% (active); in the assay with UO-31 renal, 7.06% (active); in the assay on TK-10 renal it was -22.4% (active); in the assay with ACHN renal, 5.06% (active). Also, the growth with CAKI-1 renal is 5.08% (active); in the assay with A498 renal, -58.7% (active); in the assay with CCRF-CEM leukemia it was -37.5% (active); in the assay on MOLT-4 leukemia it was 2.1% (active); in the assay with SR leukemia, -24.8% (active); in the assay on RPMI-8226 leukemia, -27.3% (active). Also, the growth in the assay with OVCAR-8 ovarian is 6.96% (active); in the assay with OVCAR-5 ovarian, 9.04% (active); in the assay with OVCAR-4 ovarian it was -35.6% (active); in the assay with SK-OV-3 ovarian it was 10.4%; with IGROV1 ovarian it was -3.57% (active); in the assay with OVCAR-3 ovarian, -34.1% (active). Also, the growth with HS 578T breast is -10.4% (active); with NCI/ADR-RES ovarian it was 18.4%.
Regarding `C/C(=N\NC(=S)Nc1ccccc1)c1ccccn1`, the growth in the assay with SK-MEL-2 melanoma is 73.5%; in the assay with EKVX NSCLC, 12.9%; in the assay with SN12C renal, 39.2%; with UO-31 renal, -1.12% (active); with TK-10 renal it was 50.9%; in the assay with ACHN renal, 17.7%. Also, the growth was 6.16% (active) with CAKI-1 renal; 29.1% with A498 renal; 16.7% in the assay with CCRF-CEM leukemia; 8.83% (active) in the assay on MOLT-4 leukemia; 13.7% in the assay with SR leukemia; 33.5% in the assay on RPMI-8226 leukemia. In addition, the growth in the assay on OVCAR-8 ovarian was 11.8%; with OVCAR-5 ovarian, 35.6%; with OVCAR-4 ovarian it was 33.5%; in the assay with SK-OV-3 ovarian it was 40%; in the assay with IGROV1 ovarian it was 15.7%; in the assay with OVCAR-3 ovarian it was 9.49% (active). Further, the growth is 64.1% in the assay with HS 578T breast and 17.2% in the assay on NCI/ADR-RES ovarian.
Regarding `CCN(CC)CCCNc1cccc2c(C)cc(OC)nc12`, the growth in the assay with SK-MEL-2 melanoma is 97.4%; in the assay on EKVX NSCLC, 114%; in the assay on SN12C renal, 88.4%; with UO-31 renal, 56.9%; in the assay with TK-10 renal, 96.3%; in the assay on ACHN renal it was 91.6%. The growth is 96.8% with CAKI-1 renal; 70.3% in the assay with A498 renal; 102% in the assay with CCRF-CEM leukemia; 78.7% in the assay on MOLT-4 leukemia; 78.3% with SR leukemia; 92.3% in the assay on RPMI-8226 leukemia. The growth with OVCAR-8 ovarian is 97.9%; in the assay on OVCAR-5 ovarian it was 95.5%; in the assay with SK-OV-3 ovarian it was 106%; with IGROV1 ovarian it was 89.5%; in the assay with OVCAR-3 ovarian, 99.9%; in the assay with HS 578T breast it was 96.4%. Further, the growth in the assay with NCI/ADR-RES ovarian is 95.9%.
Consider `Cc1nn(-c2ccc(Cl)cc2)c(=O)n1CCN1CCOCC1`, for which the growth in the assay with SK-MEL-2 melanoma is 61.1%; with EKVX NSCLC, 75.5%; in the assay on SN12C renal, 89.6%; in the assay on UO-31 renal it was 66%; in the assay on TK-10 renal, 64.4%; in the assay on ACHN renal, 38.7%. The growth in the assay with CAKI-1 renal is 72.4%; in the assay with A498 renal, 105%; in the assay with CCRF-CEM leukemia it was 63.2%; in the assay on MOLT-4 leukemia it was 90.9%; in the assay on SR leukemia, 95.3%; in the assay on RPMI-8226 leukemia, 83.1%. Moreover, the growth is 116% in the assay on OVCAR-8 ovarian; 92.4% in the assay with OVCAR-5 ovarian; 93.4% with OVCAR-4 ovarian; 42.8% in the assay on SK-OV-3 ovarian; 79.2% with OVCAR-3 ovarian; 42.7% in the assay on HS 578T breast. In addition, the growth in the assay on NCI/ADR-RES ovarian is 75.9%.
Take `COc1cc(NC(C)CCCN)c2ncccc2c1Oc1ccc(Cl)cc1` (centres undefined): the growth in the assay on SK-MEL-2 melanoma is 102%; in the assay on EKVX NSCLC, 77.1%; in the assay on SN12C renal it was 77.3%; in the assay with UO-31 renal, 41.5%; with TK-10 renal, 101%; in the assay on ACHN renal it was 82.6%. Further, the growth was 68.7% in the assay on CAKI-1 renal; 71.1% in the assay with A498 renal; 77% in the assay on CCRF-CEM leukemia; 52.9% in the assay on MOLT-4 leukemia; 53.2% in the assay on SR leukemia; 63% with RPMI-8226 leukemia. In addition, the growth was 84.8% in the assay on OVCAR-8 ovarian; 84.6% with OVCAR-5 ovarian; 56.3% in the assay on OVCAR-4 ovarian; 98.6% with SK-OV-3 ovarian; 64.6% in the assay with IGROV1 ovarian; 70% in the assay on HS 578T breast. In the assay with NCI/ADR-RES ovarian, the growth was 77.3%.
For the molecule `O=C(c1ccc(C(F)(F)F)c(Cl)c1)N(Cc1ccc(Cl)cc1)c1ccc(-c2cc(C(F)(F)F)[nH]n2)c(O)c1`, the growth in the assay with SK-MEL-2 melanoma is -18.3% (active); with EKVX NSCLC it was 0.0577% (active); in the assay on SN12C renal it was 14.6%; in the assay with UO-31 renal, 5.66% (active); in the assay with TK-10 renal, 5.25% (active); in the assay on ACHN renal it was 3.03% (active). The growth in the assay on CAKI-1 renal is 1.19% (active); in the assay with A498 renal it was -21.4% (active); with CCRF-CEM leukemia it was 10.4%; with MOLT-4 leukemia it was 9.19% (active); with SR leukemia it was 20%; in the assay with RPMI-8226 leukemia, 1.58% (active). Also, the growth in the assay on OVCAR-8 ovarian was 11%; with OVCAR-5 ovarian it was 17.3%; in the assay with OVCAR-4 ovarian, 19.9%; in the assay on SK-OV-3 ovarian, -4.32% (active); with IGROV1 ovarian, 15.2%; with HS 578T breast it was 3.66% (active). In addition, the growth with NCI/ADR-RES ovarian is 2.97% (active).
Regarding `O=C(O)c1ccccc1N=Cc1ccccc1`, the growth is 108% with SK-MEL-2 melanoma; 101% in the assay with EKVX NSCLC; 110% in the assay with SN12C renal; 97.5% in the assay with UO-31 renal; 103% with TK-10 renal; 105% in the assay on ACHN renal. Also, the growth was 96.3% with CAKI-1 renal; 117% in the assay with A498 renal; 88.5% in the assay on CCRF-CEM leukemia; 94.6% in the assay with MOLT-4 leukemia; 95.9% with SR leukemia; 101% in the assay with RPMI-8226 leukemia. The growth is 106% with OVCAR-8 ovarian; 108% in the assay with OVCAR-5 ovarian; 107% with OVCAR-4 ovarian; 104% in the assay on SK-OV-3 ovarian; 115% in the assay with OVCAR-3 ovarian; 106% in the assay on HS 578T breast. Besides, the growth in the assay with NCI/ADR-RES ovarian was 100%.
Regarding `N#Cc1nc(-c2cccc(Br)c2)cc(-c2ccc(Nc3nc(N4CCCCC4)nc(N4CCCCC4)n3)cc2)c1N`, the growth with SK-MEL-2 melanoma is -10.7% (active); in the assay with EKVX NSCLC, 5.85% (active); in the assay with SN12C renal, 16.7%; in the assay with UO-31 renal, -78.8% (active); in the assay on TK-10 renal it was -87.8% (active); in the assay with ACHN renal it was -96.3% (active). Further, the growth with CAKI-1 renal was -75.5% (active); with A498 renal, -20% (active); with CCRF-CEM leukemia, 11.4%; in the assay with MOLT-4 leukemia it was 8.61% (active); in the assay on SR leukemia it was 11.9%; in the assay on RPMI-8226 leukemia it was -0.0335% (active). Also, the growth is 12.2% in the assay with OVCAR-8 ovarian; 9.23% (active) in the assay with OVCAR-5 ovarian; -53.8% (active) in the assay with OVCAR-4 ovarian; 87.4% in the assay on SK-OV-3 ovarian; -76.6% (active) in the assay on OVCAR-3 ovarian; 6.14% (active) in the assay on HS 578T breast. Moreover, the growth with NCI/ADR-RES ovarian is 24.3%.
